From PubChem BioAssay
KB-3-1 tox – qHTS assay for MDR1-selective chemotherapeutics: Primary screen using the parental adenocarcinoma cell KB-3-1; KB-3-1 viability, CellTiter-Glo ATP luminescence, 72 h; Potency, µM (top dose mostly 46.1 µM), most hits filed as cytotoxic; 1.4% of 400,000 active; note: potency is the fitted concentration of half-maximal effect; nearly all actives have a fitted effect of over 60% in size
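Viability of parental KB-3-1 cells, measured by CellTiter-Glo luminescence, followed a 72 h incubation at 37 °C with pinned compounds in phenol-red-free DMEM containing 10% FBS.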
KB-V1 MDR tox – qHTS assay for MDR1-selective chemotherapeutics: Primary screen using the drug-selected MDR subline cells KB-V1 | Potency, µM (highest dose often 46.1 µM), actives largely listed as cytotoxic | KB-V1 MDR cells viability, CellTiter-Glo, 72 h | 3.4% of 400,000 active | AID 1347076, 2019; note: potency is the fitted concentration of half-maximal effect; nearly all actives have a fitted effect of over 60% in size
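Cells of the MDR subline KB-V1 are plated, dosed with compound at multiple concentrations, and incubated 72 h at 37 degrees C; CellTiter-Glo is then added and luminescence read after 10 min.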
A549 tox – Nrf2 qHTS screen for inhibitors: counterscreen for cytotoxicity; Potency, µM (series often up to 46 µM), inactives show at the top dose activity change, negative = cytotoxicity, usual class: inhibitors; AID 504648, 2011; 0.16% of 390,000 active; A549 ARE-Fluc cells, CellTiter-Fluor viability, 18-24 h; note: potency is the fitted concentration of half-maximal effect
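Cytotoxicity counterscreen: CellTiter-Fluor fluorescence was measured in A549 ARE_Fluc cells after 18-24 h of compound exposure in a concentration series. The subsequent BugLite luminescent read reports ARE-luciferase activity.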
Nrf2 inh – Nrf2 qHTS screen for inhibitors; Potency, µM (doses to about 46 µM), for the others: at the highest dose activity change, negative = inhibition, hits mostly inhibitors; 2.1% of 360,000 active; A549 ARE-Fluc reporter, luciferase luminescence, 18-24 h; note: potency is the fitted concentration of half-maximal effect; nearly all actives have a fitted effect of over 60% in size
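Nrf2 activity is the BugLite luminescence, read 15 min after reagent at room temperature, following CellTiter-Fluor cytotoxicity readout (30 min, 37C). Compound titrations were applied for 18-24 h to 5000 A549 ARE_Fluc cells/well in 5% FBS OPTI-MEM.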
PI4K2A block – qHTS for small molecular inhibitors of PI4K2A; activity change, negative = inhibition, % at 76.9 µM; Phosphatidylinositol 4-kinase type 2-alpha (Homo sapiens), Q9BTU6; 0.13% of 420,000 active; purified PI4K2A, ADP-Glo luminescence, 1 h; hits give low values; AID 1346378, 2018; in the data active = activity change below about -50%; inconclusive = mostly about -30% to -49%;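 note: -100% = wells without enzyme as full effect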
Target sequence (Q9BTU6 whole entry, looked up): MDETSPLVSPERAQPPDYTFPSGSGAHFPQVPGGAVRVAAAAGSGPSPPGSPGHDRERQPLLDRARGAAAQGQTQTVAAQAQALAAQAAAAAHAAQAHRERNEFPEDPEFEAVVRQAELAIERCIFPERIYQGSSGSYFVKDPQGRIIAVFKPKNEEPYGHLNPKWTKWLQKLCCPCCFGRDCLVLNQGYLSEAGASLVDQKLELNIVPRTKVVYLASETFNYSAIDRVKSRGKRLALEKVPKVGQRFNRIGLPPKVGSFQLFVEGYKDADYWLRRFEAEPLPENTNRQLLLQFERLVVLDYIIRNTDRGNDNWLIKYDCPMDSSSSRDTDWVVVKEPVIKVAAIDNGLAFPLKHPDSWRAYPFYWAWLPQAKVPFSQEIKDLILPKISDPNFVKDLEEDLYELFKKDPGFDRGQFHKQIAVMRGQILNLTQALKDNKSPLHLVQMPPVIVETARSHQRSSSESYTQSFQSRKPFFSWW
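Compounds are screened against recombinant PI4K2A using PI as substrate and ATP, the latter dispensed at 300 microM. Reactions run one hour at ambient temperature before ADP-Glo detection; full inhibition defined by wells lacking enzyme.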
Giardia kill – Small Molecules that selectively kill Giardia lamblia: qHTS. Giardia lamblia trophozoite viability. AID 540267, 2011. activity change, % at 7.66 µM, hits read low. 0.15% of 340,000 active; in the data active = activity change below about -80%; inconclusive = between about -30% and that limit;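 note: parasites exposed to compound for two days anaerobically before the ATP read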
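Each well holds 100 Giardia trophozoites and compound. After two days (48 hrs) at 37 deg C in anaerobic conditions, ATP is quantified by luminescence.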
* hit, by the source's call; ! = a repeat was not active. Most compounds without a hit are left out; they make up all but 5.7% or so of the library. Unless noted, calls come from the whole dose curve; as a rule, active = well fitted curve in the direction sought with a large enough effect; inconclusive = small, poorly fitted or top-dose-only effect, or another doubt; inactive = no such curve, though single readings can be large; an effect the other way counts as inactive or inconclusive. Unless noted, % is set by controls: 0 for no effect and ±100 for the full control effect.

Screening Cc1ccc(NC(=O)C2CCCN(S(=O)(=O)c3ccc4c(c3)CCCC(=O)N4)C2)cc1N(C)C (configuration not stated) returned KB-3-1 tox inconclusive, KB-V1 MDR tox inactive, A549 tox 1%, Nrf2 inh 16µM* and PI4K2A block -1.
For Cc1ccc(S(=O)(=O)SCCCSS(=O)(=O)c2ccc(C)cc2)cc1 the results were KB-3-1 tox inactive, KB-V1 MDR tox inactive, A549 tox 0%, Nrf2 inh 15%, PI4K2A block -1 and Giardia kill 2.
`C=CCn1c(SCC(=O)c2ccccc2)nnc1-c1ccc2c(c1)OCO2` gave KB-3-1 tox inactive, KB-V1 MDR tox 21µM*, A549 tox 6%, Nrf2 inh 5%, PI4K2A block -7 and Giardia kill -8.
O=C(CSc1nnc(-c2ccccc2)n1-c1ccc(Cl)cc1)Nc1ccc(OCc2ccccc2)cc1 was read as PI4K2A block 1.
Nc1ccccc1SC(CC(=O)c1ccccc1)c1ccc([N+](=O)[O-])cc1 (configuration not stated) was read as KB-3-1 tox 21µM*, KB-V1 MDR tox inactive and PI4K2A block 4.
`CC(=O)NCCCN(Cc1ccc(Cl)c(Cl)c1)c1ccc(Br)cn1` gave A549 tox -2%, Nrf2 inh inconclusive and Giardia kill -6.
For COc1c(Cl)cc(Cl)cc1C(=O)Nc1ccc(NC(=O)c2cccs2)cc1 the results were KB-3-1 tox inactive, KB-V1 MDR tox inactive, A549 tox -15%, Nrf2 inh 10µM*, PI4K2A block 2 and Giardia kill -3.
Screening CC(=O)c1ccc(S(=O)(=O)NCC(=O)N2CCN(C/C=C/c3ccccc3)CC2)cc1 returned KB-3-1 tox inactive, KB-V1 MDR tox 18µM*, A549 tox 3%, Nrf2 inh -26%, PI4K2A block -7 and Giardia kill 37.
`COc1ccc(C2c3c(ncn(CCN4CCOCC4)c3=N)Oc3ccc4ccccc4c32)cc1` (configuration not stated) gave KB-3-1 tox inconclusive, KB-V1 MDR tox 15µM*!, A549 tox -16%, Nrf2 inh -9%, PI4K2A block -1 and Giardia kill 6.
Screening Cc1ccsc1/C=C1\CCC(C2CCCC2)C1=O (configuration not stated) returned KB-3-1 tox inactive, KB-V1 MDR tox inactive, A549 tox -6%, Nrf2 inh inconclusive, PI4K2A block -5 and Giardia kill -7.
CCOC(=O)[C@]12CCCC3=C1N(CCC3)C(=O)[C@@H](CC(=O)N1CCOCC1)C2 was read as PI4K2A block -3.
COc1ccc(-c2cc(=O)c3c(C)cc(O)cc3o2)cc1 was read as KB-3-1 tox inactive, KB-V1 MDR tox 2.6µM*, A549 tox -8%, Nrf2 inh 8%, PI4K2A block inconclusive and Giardia kill 2.
For COc1ccc2nc(C)cc(N/N=C/c3cccc(OC)c3O)c2c1 the results were KB-3-1 tox inactive, KB-V1 MDR tox inconclusive, A549 tox -3%, Nrf2 inh -5%, PI4K2A block 1 and Giardia kill -83*.
COc1ccccc1N1CCN(S(=O)(=O)c2cccc(F)c2)CC1 was read as KB-3-1 tox inactive, KB-V1 MDR tox inconclusive, A549 tox -3%, Nrf2 inh 4%, PI4K2A block 4 and Giardia kill 7.
